According to PubChem BioAssay AID463173 (ICCB-Longwood Screening Facility, Harvard Medical School, 2010):
Among all 52,000 compounds or so, about 1,700 (3.3%) were called active. The sample holds actives, similar compounds and a random draw of the others, so the mix is not that of the screen. A number with no mark means an inactive call. No stated cut-off is given here; in the data, active means survival mostly below about 52% (no sharp cut-off); inactive means mostly above about 56%.

tested on: Wild type; experiment: S. aureus survival, RN4220 and DeltatarO strains – OD600, teichoic acid synthesis inhibitors, primary screen (AID 463173); conditions: S. aureus RN4220 wild type/DeltatarO growth, OD600, 18 h, stronger effect = lower value, screened at 18.75 µg/mL (by protocol)

Compound | survival
COc1ccc(Nc2c(-c3ccco3)nc3cccc(C)n23)cc1 | 97%
O=C(CCSCc1ccccc1Cl)N1CCN(c2cccc(Cl)c2)CC1 | 75%
CCC(C)NS(=O)(=O)c1ccc(N2CCCCS2(=O)=O)cc1 (stereo not drawn) | 135%
CCN1C(=O)C(O)(C(C)C(=O)c2ccccc2)c2ccccc21 (stereo not drawn) | 111%
CCCN(C(=O)c1cc2c(s1)-c1ccccc1OC2)c1ccc(C(C)C)cc1 | 5% (active)
COc1cc(C(=O)N(CCCN(C)C)c2nc3c(OC)cccc3s2)cc(OC)c1OC | 124%
CCc1nc2ccccc2n1CCO | 101%
Cc1cn2c(=O)cc(COC(=O)c3ccc(NC(=O)c4ccc(C(C)(C)C)cc4)cc3)nc2s1 | -3% (active)
Cc1ccc(-n2nc(C)c3c(C(=O)Nc4ccc(Br)c(C)c4)cc(C)nc32)cc1 | 78%
COc1ccccc1NC(=O)CCn1nc(-c2ccccc2OC)c2c(C)cc(C)nc21 | 111%
COc1cccc(OCc2nc3ccccc3n2CCOc2cccc(C)c2)c1 | 73%
Cc1c(Cl)cccc1NC(=O)Cn1nnc(-c2nc(-c3ccccc3)no2)c1N | 55%
Cc1ccc2nc(Cl)c3cc(C(=O)N4CCCCC4C)sc3c2c1 (stereo not drawn) | 21%
CC(=O)c1cc2c(cc1N/C(=N/S(=O)(=O)c1ccc(Cl)cc1)c1ccc(F)cc1)OCO2 | 80%
COc1cccc(C(=O)Nc2cc3c(cc2C(=O)c2ccc(C)cc2)OCCO3)c1 | 71%
CCn1cc(C(=O)O)c(=O)c2cc(F)c(N3CCN(C(=O)c4ccccc4F)CC3)cc21 | 54%
COc1ccc(-c2csc3ncnc(Nc4cccc(F)c4)c23)cc1 | -3% (active)
O=C(CSc1nc(-c2cccs2)nc2cc(=O)[nH]n12)Nc1cccc(C(F)(F)F)c1 | 128%
CCC(C)NC(=O)C1CCN(S(=O)(=O)c2ccc3c(ccn3CC)c2)CC1 (stereo not drawn) | 0% (active)
COc1nc(C)ccc1-c1noc(-c2ccccc2)n1 | 100%

Compound | survival
OC1N(CN2CCN(c3ccccc3F)CC2)c2ccccc2C12OCCCO2 (stereo not drawn) | 104%
Cc1ccc2cc(C#N)c(SCC(=O)NCc3ccco3)nc2c1 | 103%
Cc1ccc2cccc(NC(=O)COc3cc(C)c(Cl)c(C)c3)c2n1 | 82%
O=C(CCn1ccc2cc(S(=O)(=O)N3CCCC3)ccc21)NCc1ccccc1Br | 72%
COCCn1c(SCC(=O)Nc2sc(C)c(C)c2C#N)nnc1C(C)C | 103%
Cc1ccc(CNC(=O)CCC(=O)N2Cc3ccccc3Oc3ncccc32)cc1 | 73%
COc1ccc(CNc2nc(-c3ccc(Cl)cc3)nn2S(=O)(=O)c2ccc(C)cc2)cc1 | 64%
CCOCN(C(=O)Cn1c(C(C)O)nc2ccccc21)c1c(C)cccc1CC (stereo not drawn) | 117%
CC(C)CC(=O)NCC(c1ccc2c(c1)OCO2)N1CCN(c2ccccc2)CC1 (stereo not drawn) | 77%
CCCn1c(CNC(=O)c2ccc(F)cc2)nc2ccccc21 | 69%
CCOc1ccc(S(=O)(=O)N(C(C)=O)c2ccc3oc(C)c(C(=O)OC)c3c2)cc1 | 130%
CCOc1ccc(NC(=O)CN2CCN(CC(=O)Nc3ccccc3OCC)CC2)cc1 | 81%
CCOc1ccc(C(=O)c2c(N)c(-c3nc(-c4ccc(OCC)cc4)cs3)c3ccccn23)cc1 | 103%
Cc1ccc(C(=O)NCC(c2ccco2)S(=O)(=O)c2ccc(Cl)cc2)cc1C (stereo not drawn) | 14% (active)
CCOc1cccc2sc(NC(=O)c3ccc(S(=O)(=O)N4CCCc5ccccc54)cc3)nc12 | 88%
CCc1ccccc1NC(=O)CCNS(=O)(=O)c1ccc2c(c1)CCCC(=O)N2 | 73%
CC(C)(C)c1ccc(C(=O)NCC(c2ccco2)S(=O)(=O)c2ccc(F)cc2)cc1 (stereo not drawn) | 131%
COc1ccc(C(CC(=O)Nc2ccc(C)c(C)c2)N2Cc3ccccc3C2=O)cc1OC (stereo not drawn) | 66%
CCOc1cc(C2NC(=O)c3c(sc4c3CCN(C)C4)N2)ccc1OC(=O)c1ccc(Br)cc1 (stereo not drawn) | 71%
COc1ccc(-c2nc3ccccc3n3c(-c4ccc(OC)cc4)c4c(=O)n(C)c(=O)n(C)c4c23)cc1 | 75%

Compound | survival
c1ccc(-n2nnnc2N2CCCC2)cc1 | 102%
CCC12C=CCN3CCC4(c5ccc(OC)cc5NC4C(O)(C(=O)OC)C1OC(C)=O)C32 (stereo not drawn) | 100%
Cc1cc2ncn(CCC(=O)Nc3ccccc3F)c2cc1C | 105%
O=C1CC(c2ccccc2)Cc2[nH]c(=O)c(C(=O)Nc3cccc(Cl)c3)cc21 (stereo not drawn) | 0% (active)
Cc1cccc(N2CCN(C(c3ccc(F)cc3)c3nnc(-c4ccccc4)o3)CC2)c1C (stereo not drawn) | 28%
COc1ccc(CCNC(=O)c2ccc3c(c2)nc2n3CCCCC2)cc1OC | 84%
CCOC(=O)c1c(NC(=O)COc2ccc(C(C)(C)C)cc2)sc2c1CCCC2 | 69%
CCOc1ccc(OCC)c(NC(=O)c2cnc3c(-c4ccccc4)c(C)nn3c2C)c1 | 63%
O=S(=O)(c1ccc(Cl)cc1)c1nc(-c2cccs2)oc1N1CCCCC1 | 45%
O=C(Nc1cccc(Cl)c1)C(Cc1ccccc1)n1cccc1 (stereo not drawn) | 8% (active)
CCCCN1CC(c2nc3ccccc3n2CCCCOc2cccc(C)c2C)CC1=O (stereo not drawn) | -13% (active)
COc1ccc(NC(=O)CN2C(=O)CC(c3ccc(C)c(C)c3)=Nc3ccccc32)cc1OC | 76%
CC(C)Oc1ccc(CNC(=O)C2CCN(Cc3cc4ccccc4n3Cc3ccccc3)CC2)cc1 | 93%
Cc1cc(C)c(C#N)c(NC2CCCCC2)n1 | 92%
CCOc1ccc(NC(=O)Cn2cc(C(=O)c3ccc(C)c(C)c3)c(=O)c3cc(F)ccc32)cc1 | 89%
CN(C)c1ccc(NC(=O)CSc2nc3ccsc3c(=O)n2CCCCCC(=O)O)cc1 | 70%
COc1cc(-c2nc(Cn3nnc(C(=O)Nc4cc(C)cc(C)c4)c3C)c(C)o2)cc(OC)c1OC | 70%
CCn1cc(C(=O)NCCCOC(C)C)c(=O)c2cc(S(=O)(=O)N3CCOCC3)ccc21 | 131%
